What all share (design): scale not given: direction of the effect not stated beside the values
Test [1] concerns the target Protein translocase subunit SecA (Escherichia coli (strain K12)) (UniProt P10408). As to the kind of experiment: Assay to Identify E. coli SecA ATPase Inhibitors. The class given is functional. Conditions: 30 µM.
Test [2] concerns the target T1, Ubiquitin-activating enzyme e1, putative (Leishmania donovani (strain BPK282A1)) (UniProt E9BSI1).
T1 sequence (whole entry): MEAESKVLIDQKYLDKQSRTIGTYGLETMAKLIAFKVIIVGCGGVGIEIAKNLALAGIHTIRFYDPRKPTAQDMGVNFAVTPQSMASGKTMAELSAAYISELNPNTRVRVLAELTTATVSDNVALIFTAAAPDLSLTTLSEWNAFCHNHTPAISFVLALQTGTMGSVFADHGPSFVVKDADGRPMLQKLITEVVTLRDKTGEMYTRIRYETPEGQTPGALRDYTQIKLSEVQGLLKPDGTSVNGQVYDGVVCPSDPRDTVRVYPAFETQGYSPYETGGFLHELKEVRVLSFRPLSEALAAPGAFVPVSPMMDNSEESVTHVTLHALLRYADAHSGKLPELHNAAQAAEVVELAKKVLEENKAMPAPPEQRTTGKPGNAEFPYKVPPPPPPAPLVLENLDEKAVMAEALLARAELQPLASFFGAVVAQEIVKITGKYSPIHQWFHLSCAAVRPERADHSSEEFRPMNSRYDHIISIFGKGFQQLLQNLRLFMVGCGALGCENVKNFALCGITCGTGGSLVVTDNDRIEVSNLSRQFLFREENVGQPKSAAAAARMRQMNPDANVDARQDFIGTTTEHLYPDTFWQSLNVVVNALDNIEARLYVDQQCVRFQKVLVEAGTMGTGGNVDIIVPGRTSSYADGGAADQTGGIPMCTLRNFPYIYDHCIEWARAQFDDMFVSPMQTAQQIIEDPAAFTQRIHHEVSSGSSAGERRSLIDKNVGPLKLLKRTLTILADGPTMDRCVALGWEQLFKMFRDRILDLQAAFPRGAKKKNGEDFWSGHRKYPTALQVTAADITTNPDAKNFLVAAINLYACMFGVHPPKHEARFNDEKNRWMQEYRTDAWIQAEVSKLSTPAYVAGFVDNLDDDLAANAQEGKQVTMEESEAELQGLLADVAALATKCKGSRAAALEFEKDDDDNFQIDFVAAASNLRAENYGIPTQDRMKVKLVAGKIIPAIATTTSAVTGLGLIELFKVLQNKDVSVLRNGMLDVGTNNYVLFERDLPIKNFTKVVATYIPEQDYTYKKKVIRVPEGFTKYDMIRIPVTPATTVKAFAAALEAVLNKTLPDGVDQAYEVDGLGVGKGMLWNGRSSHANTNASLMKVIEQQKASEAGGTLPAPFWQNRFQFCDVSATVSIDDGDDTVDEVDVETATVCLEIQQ
As to the kind of experiment: Leishmania donovani Ubiquitin Activating Enzyme (LdE1). The settings on record: 30 µM. The test is classed as functional.

Test [3] has as its target T2, Aspartate--tRNA(Asp/Asn) ligase (Mycobacterium tuberculosis (strain ATCC 25618 / H37Rv)) (UniProt P9WFW3). Also: in the data most compounds retested in dose-response had high values.
T2 sequence (whole entry): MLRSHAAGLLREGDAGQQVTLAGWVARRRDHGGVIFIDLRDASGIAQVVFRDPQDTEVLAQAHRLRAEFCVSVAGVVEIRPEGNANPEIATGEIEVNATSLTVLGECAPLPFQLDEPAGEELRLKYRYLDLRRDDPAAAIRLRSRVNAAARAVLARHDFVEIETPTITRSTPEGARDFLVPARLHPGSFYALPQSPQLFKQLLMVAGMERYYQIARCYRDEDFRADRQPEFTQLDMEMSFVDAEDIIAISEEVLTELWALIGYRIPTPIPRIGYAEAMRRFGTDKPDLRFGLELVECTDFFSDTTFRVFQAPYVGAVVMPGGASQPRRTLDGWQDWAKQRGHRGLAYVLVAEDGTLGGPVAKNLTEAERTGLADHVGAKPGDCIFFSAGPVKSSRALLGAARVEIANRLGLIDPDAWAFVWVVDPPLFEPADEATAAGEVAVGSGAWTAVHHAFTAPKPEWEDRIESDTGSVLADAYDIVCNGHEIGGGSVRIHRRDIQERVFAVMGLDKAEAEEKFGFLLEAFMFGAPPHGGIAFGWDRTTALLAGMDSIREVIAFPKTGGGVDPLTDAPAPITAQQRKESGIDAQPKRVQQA
As to the kind of experiment: Assay for Asp RNA synthetase-1 from Mycobacterium tuberculosis. Conditions: 30 µM. The class given is functional.

The target in test [4] is Sialic acid-binding Ig-like lectin 9 (Homo sapiens) (UniProt Q9Y336). Briefly: Hs-Siglec9 ALPHAscreen SOP 20170721. The settings on record: 10 µM. For orientation: Alpha assays give light when donor and acceptor beads are brought close together.
Sequence of Sialic acid-binding Ig-like lectin 9 (Homo sapiens) (Q9Y336 whole entry): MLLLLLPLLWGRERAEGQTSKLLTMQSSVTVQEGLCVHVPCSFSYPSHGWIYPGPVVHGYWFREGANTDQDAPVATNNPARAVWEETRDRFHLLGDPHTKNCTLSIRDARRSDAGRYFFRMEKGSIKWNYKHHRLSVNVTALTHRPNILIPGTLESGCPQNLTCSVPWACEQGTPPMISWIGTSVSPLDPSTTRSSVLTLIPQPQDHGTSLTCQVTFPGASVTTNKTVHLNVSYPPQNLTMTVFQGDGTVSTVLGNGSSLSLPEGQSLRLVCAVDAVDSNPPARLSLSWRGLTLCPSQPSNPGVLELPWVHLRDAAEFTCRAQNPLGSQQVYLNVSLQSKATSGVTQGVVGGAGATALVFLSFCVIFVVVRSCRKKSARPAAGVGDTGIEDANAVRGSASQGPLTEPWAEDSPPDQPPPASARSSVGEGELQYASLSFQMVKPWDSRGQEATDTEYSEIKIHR
The subject of a further test is Trypanosoma cruzi. Briefly: Trypanosoma cruzi phosphomannomutase and mannose-1-phosphate guanylyltransferase assay. The class given is functional. The settings on record: 10 µM.
The target of test [5] is T3, Arginase-2, mitochondrial (Homo sapiens) (UniProt P78540).
T3 sequence (whole entry): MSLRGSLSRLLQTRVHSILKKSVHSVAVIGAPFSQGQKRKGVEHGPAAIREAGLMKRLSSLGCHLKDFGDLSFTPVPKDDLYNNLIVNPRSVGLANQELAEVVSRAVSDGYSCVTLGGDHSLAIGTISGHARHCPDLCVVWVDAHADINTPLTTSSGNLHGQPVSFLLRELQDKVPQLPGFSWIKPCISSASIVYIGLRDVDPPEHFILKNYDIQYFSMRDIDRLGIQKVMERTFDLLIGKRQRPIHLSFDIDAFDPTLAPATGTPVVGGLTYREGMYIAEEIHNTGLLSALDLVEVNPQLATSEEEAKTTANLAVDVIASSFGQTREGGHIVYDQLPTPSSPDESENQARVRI
As to the kind of experiment: in vitro enzyme assay to detect the production of urea directly proportional to the activity of Arginase II. Also: in the data most compounds retested in dose-response had high values. The class given is functional. The settings on record: 33.3 µM.

The target in test [6] is T4, Proteasome subunit beta (Trypanosoma cruzi) (UniProt O96673).
T4 sequence (whole entry): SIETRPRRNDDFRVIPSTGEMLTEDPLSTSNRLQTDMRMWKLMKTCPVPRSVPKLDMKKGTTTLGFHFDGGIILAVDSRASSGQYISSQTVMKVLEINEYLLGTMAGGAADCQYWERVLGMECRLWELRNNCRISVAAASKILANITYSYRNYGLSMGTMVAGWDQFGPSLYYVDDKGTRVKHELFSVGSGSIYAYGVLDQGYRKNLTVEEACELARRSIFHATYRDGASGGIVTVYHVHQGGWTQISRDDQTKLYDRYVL
As to the kind of experiment: Trypanosoma cruzi proteasome chymotrypsin-like activity (TcProtChymo) assay. Also: in the data most compounds retested in dose-response had high values. The class given is functional. Conditions: 9.37 µM.

The species entered for the next test is Homo sapiens. Briefly: To identify inhibition of the IFN signalling (Jak-Stat) pathway via expression of an eGFP reporter gene under the control of an IFN-stimulated response element (ISRE) containing MxA promoter. The settings on record: 30 µM. The test is classed as functional.
For test [7], the target named is Shiga toxin 2 (Escherichia coli O157:H7) (UniProt P09385+P09386). As to the kind of experiment: E. coli 0.157:H7 Shiga Toxin SOP - stx2 screening assay. The class given is functional. The settings on record: 30 µM.
Test [8] addresses T5, Tyrosyl-tRNA synthetase, putative (Trypanosoma cruzi (strain CL Brener)) (UniProt Q4DSP6).
T5 sequence (whole entry): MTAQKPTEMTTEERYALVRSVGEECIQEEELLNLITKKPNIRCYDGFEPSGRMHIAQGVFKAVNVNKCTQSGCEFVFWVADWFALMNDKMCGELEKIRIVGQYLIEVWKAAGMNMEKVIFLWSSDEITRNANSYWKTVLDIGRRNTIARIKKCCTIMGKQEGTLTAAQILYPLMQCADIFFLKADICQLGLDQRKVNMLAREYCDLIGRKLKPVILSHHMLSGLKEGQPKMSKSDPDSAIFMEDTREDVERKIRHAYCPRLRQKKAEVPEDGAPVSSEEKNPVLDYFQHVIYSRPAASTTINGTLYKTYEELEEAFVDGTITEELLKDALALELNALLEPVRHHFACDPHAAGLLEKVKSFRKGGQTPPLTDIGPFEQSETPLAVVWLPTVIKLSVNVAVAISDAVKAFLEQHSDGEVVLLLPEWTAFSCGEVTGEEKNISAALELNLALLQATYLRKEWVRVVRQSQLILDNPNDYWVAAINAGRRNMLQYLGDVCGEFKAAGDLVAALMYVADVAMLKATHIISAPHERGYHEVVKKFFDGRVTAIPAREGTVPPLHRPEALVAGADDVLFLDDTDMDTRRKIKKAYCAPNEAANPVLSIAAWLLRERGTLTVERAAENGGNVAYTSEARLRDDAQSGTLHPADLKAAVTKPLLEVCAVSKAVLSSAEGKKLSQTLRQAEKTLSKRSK
Briefly: Trypanosoma cruzi tyrosyl tRNA synthetase (TcYRS) _High Tyrosine SOP. Also: in the data most compounds retested in dose-response had high values. The test is classed as functional. The settings on record: 30 µM.

For test [9], the target named is T5, Tyrosyl-tRNA synthetase, putative (Trypanosoma cruzi (strain CL Brener)). As to the kind of experiment: Trypanosoma cruzi tyrosyl tRNA synthetase (TcYRS) SOP. The test is classed as functional. Conditions: 30 µM.
The target of test [10] is Chromo domain-containing protein 1 (Saccharomyces cerevisiae (strain ATCC 204508 / S288c) (Baker's yeast)) (UniProt P32657). As to the kind of experiment: ScCHD-1 Enzyme Inhibition Assay. Also: in the data most compounds retested in dose-response had high values. The class given is functional. The settings on record: 30 µM.
Sequence of Chromo domain-containing protein 1 (Saccharomyces cerevisiae (strain ATCC 204508 / S288c) (Baker's yeast)) (P32657 whole entry, the tested form may be a part): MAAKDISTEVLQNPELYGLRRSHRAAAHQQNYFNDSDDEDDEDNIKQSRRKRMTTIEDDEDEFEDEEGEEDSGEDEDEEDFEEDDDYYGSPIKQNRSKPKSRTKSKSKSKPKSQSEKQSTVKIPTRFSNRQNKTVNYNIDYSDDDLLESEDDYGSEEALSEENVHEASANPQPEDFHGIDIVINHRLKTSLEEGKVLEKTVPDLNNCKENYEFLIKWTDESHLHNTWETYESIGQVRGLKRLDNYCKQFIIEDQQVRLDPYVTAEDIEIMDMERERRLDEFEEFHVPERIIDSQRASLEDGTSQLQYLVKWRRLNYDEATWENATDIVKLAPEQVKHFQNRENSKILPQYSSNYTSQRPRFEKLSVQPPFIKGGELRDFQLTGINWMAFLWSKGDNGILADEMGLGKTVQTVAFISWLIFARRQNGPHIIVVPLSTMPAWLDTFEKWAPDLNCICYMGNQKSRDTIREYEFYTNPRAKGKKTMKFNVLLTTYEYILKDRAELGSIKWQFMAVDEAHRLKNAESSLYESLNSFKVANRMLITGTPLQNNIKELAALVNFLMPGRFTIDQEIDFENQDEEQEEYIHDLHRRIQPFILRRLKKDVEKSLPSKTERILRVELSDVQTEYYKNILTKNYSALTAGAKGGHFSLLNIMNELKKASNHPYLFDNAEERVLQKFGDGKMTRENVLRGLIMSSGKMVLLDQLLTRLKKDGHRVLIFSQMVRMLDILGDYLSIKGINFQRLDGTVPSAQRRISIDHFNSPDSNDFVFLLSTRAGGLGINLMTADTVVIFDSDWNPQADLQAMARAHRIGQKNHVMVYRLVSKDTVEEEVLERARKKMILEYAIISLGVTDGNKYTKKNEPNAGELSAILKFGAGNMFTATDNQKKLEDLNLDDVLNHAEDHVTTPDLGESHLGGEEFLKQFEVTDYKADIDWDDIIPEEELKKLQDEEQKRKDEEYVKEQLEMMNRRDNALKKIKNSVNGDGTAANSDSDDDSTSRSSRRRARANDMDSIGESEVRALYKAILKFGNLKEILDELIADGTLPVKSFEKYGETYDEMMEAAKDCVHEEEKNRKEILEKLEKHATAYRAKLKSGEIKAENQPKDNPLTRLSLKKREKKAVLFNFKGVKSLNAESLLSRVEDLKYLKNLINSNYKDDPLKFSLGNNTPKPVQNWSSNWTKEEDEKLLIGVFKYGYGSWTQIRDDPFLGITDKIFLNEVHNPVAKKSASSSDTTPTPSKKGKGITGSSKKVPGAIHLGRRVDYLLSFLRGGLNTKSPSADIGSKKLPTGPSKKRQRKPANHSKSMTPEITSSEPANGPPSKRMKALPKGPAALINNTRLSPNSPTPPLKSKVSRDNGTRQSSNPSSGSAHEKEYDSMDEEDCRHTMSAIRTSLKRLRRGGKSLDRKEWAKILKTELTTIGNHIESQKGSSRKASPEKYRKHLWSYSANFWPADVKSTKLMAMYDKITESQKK

For part of these data: Measured potencies and affinities stand elsewhere.

Sequence of Protein translocase subunit SecA (Escherichia coli (strain K12)) (P10408 whole entry): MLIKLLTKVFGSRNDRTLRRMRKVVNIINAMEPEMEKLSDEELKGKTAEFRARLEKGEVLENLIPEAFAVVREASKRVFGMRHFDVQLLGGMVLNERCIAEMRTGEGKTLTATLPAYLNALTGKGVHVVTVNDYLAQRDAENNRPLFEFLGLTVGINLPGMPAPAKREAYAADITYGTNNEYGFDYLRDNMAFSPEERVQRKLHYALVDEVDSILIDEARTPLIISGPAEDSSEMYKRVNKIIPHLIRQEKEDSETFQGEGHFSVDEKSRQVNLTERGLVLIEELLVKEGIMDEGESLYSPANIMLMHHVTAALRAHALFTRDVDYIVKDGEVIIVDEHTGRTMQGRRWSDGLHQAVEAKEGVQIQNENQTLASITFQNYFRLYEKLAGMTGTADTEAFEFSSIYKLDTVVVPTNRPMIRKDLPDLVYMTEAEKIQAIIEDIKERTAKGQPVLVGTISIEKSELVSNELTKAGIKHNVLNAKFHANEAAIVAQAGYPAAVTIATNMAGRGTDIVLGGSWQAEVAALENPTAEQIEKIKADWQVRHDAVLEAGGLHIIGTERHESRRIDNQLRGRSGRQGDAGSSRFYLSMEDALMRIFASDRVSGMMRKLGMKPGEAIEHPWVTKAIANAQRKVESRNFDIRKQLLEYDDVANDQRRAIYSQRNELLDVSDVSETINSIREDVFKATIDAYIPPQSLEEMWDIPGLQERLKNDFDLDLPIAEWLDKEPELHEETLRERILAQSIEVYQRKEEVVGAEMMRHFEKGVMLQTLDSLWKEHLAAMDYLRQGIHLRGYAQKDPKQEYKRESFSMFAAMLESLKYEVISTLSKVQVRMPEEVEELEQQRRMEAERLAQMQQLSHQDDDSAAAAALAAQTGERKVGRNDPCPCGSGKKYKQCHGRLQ

On to `COCCN1C[C@@H]2CN(Cc3cccc(C)n3)C[C@@H]2C1=O`, for which the Percent Effect in test [1] is -2.33%; in [2], -1.3%; in test [3], 1.39%; in test [4], 0.23%; in the test with Trypanosoma cruzi it was -24.2%; in test [5], 2.28%. Moreover, the Percent Effect in test [6] is 16.1%; in the test filed under Homo sapiens, 1.2%; in test [7], -2.04%; in [8], 7.73%; in test [9] it was 12.5%; in test [10] it was -8.2%.

On to `NC(=O)N1CC2(CCNCC2)c2cc(Cl)ccc21`, for which the Percent Effect was 0.158% in [1]; 1.3% in test [2]; 0.933% in [3]; -0.465% in test [4]; -3.38% in the test on Trypanosoma cruzi; 4.11% in test [5]. For the same compound, the Percent Effect in test [6] was 8.84%; in the test filed under Homo sapiens it was 10.9%; in test [7], 4.45%; in test [8], 0%; in test [9], -2.5%; in [10], 2.33%.

Consider `CC(C)(C)n1cc(C(=O)NCCCn2ccnc2)c2cccnc21`, for which the Percent Effect was 3.93% in [1]; 17.3% in test [2]; 6.13% in test [3]; -8.62% in test [4]; 4.73% in the test with Trypanosoma cruzi; 1.77% in test [5]. Besides, the Percent Effect in test [6] is 19.1%; in the test filed under Homo sapiens it was 29.9%; in [7], -3.75%; in [8], 2.12%; in test [9] it was 15%; in [10] it was -24.1%.

In the case of `Cc1nn(-c2ccccc2)c2c1C(c1ccc(C(=O)O)cc1)CC(=O)N2` (stereo unspecified), the Percent Effect in test [3] was 1.57%.

For `CCN(CC1CN(Cc2ncc[nH]2)CCO1)c1cccnn1` (stereo unspecified), the Percent Effect in [3] was -3.05%.

In the case of `c1cnc(N2CCC3(COCCN(CC4CC4)C3)C2)nc1` (stereo unspecified), the Percent Effect in [1] was -1.87%; in test [2] it was 3.9%; in test [3], 6.45%; in test [4] it was -2.75%; with Trypanosoma cruzi, -3.21%; in [5] it was 0%. The Percent Effect is 14.2% in [6]; -5.95% in the test listed under Homo sapiens; 3.4% in [7]; 3.68% in test [8]; 10.3% in test [9]; -1.41% in test [10].

For the compound `COc1ccc(-n2cnnc2SCC(C)(C)O)cn1`, the Percent Effect in test [3] was -0.425%.

Values taken from ChEMBL document CHEMBL3988442, “University of Dundee, Small-Polar-MMV Screening Library” (2021).
